{"source": "PubChem BioAssay AID743152", "about": "(Broad Institute, 2013)", "note": "Active and inactive are the calls of the source.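 Rule for the calls: active = compounds that cut cell ATP glow, with a fitted half-effect dose at or under their top tested dose; inconclusive = flat partial loss of 30 to 70 percent, or poor fit; inactive = the rest.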"}
{"assay": "viability loss in A549 lung cancer cells – cell-based, CellTiter-Glo luminescence, dry powder, set 2, cytotoxicity control, dose response (AID 743152)", "conditions": "CellTiter-Glo ATP luminescence, 72 h; series mostly up to 26 µM"}
{"compound": "C[C@@H]1CC(=O)NN=C1c1ccc(N2CCOCC2)cc1", "outcome": "inactive"}
{"compound": "C[C@H]1CC(=O)NN=C1c1ccc(N2CCOCC2)c(F)c1", "outcome": "inactive"}
{"compound": "CCN(CC)c1ccc(C2=NNC(=O)CC2C)cc1[N+](=O)[O-]", "note": "(stereo not drawn)", "outcome": "inactive"}
{"compound": "CCN1N=C(c2ccc(N(CC)CC)cc2)[C@H](C)CC1=O", "outcome": "inactive"}
{"compound": "C[C@@H]1CC(=O)NN=C1c1ccc(-c2cncnc2)cc1", "outcome": "inactive"}
{"compound": "C[C@@H]1CC(=O)NN=C1c1ccc(N2CCOCC2)c(F)c1", "outcome": "inactive"}
{"compound": "C[C@@H]1CC(=O)NN=C1c1ccc(F)c(F)c1", "outcome": "inactive"}
{"compound": "O=C1CN2Cc3c(ccc(Cl)c3Cl)N=C2N1", "outcome": "inactive"}
{"compound": "CC(=O)Nc1ccc(C2=NNC(=O)C[C@H]2C)cc1[N+](=O)[O-]", "outcome": "inactive"}
{"compound": "COc1cc2c(cc1OC)-c1cc(=Nc3c(C)cc(C)cc3C)n(C)c(=O)n1CC2", "outcome": "inactive"}
{"compound": "Cn1c(NC(=O)c2ccccc2)nc2ccccc21", "outcome": "inactive"}
{"compound": "C[C@@H]1CC(=O)NN=C1c1ccc(Cl)cc1", "outcome": "inactive"}
{"compound": "C[C@@H]1CC(=O)NN=C1c1ccc(C2CCCCC2)cc1", "outcome": "inactive"}
